Test results from a collection of fitness landscapes (doi:10.1016/j.celrep.2020.107928).
Over roughly 81,000 sequences, “one-hybrid fitness for binding NBS DNA” has its median near -0.1; the highest 2% begin near 0.36. The sample as a whole holds a higher share of the highest values than the screen did.

B1: Caulobacter ParB omega fusion; a variant is named by its letters at X, in order, B8GW30 (parent)
chain: MESVVVGEPGMSEGRRGLGRGLSALLGEVDAAPAQAPGEQLGGSREAPIEILQRNPDQPRRTFREEDLEDLSNSIREKGVLQPILVRPSPDTAGEYQIVAGERAWRAAQRAGLKTVPIMVRELDDLAVLEIGIIENVQRADLNVLEEALSYKVLMEKFERTQENIAQTIGKSXSHVANXMRLLXLPDEVQSYLVSGELTAXHARAIAAAADPVALAKQIIEGGLSVRETEALARKAPNLSAGKSKGGRPPRVKDTDTQALESDLSSVLGLDVSIDHRGSTGTLTITYATLEQLDDLCNRLTRGI

Variants of: B1
Assay: one-hybrid fitness for binding NBS DNA (the Noc-binding site; scaled: cognate 1, non-cognate 0); higher = stronger binding
Conditions: with NBS DNA site
Procedure, shortened: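 In E. coli USO, a HIS3 reporter with its site placed 19 bp from the promoter was used to select Caulobacter ParB variants randomised at four specificity codons. Growth lasted 48 hours at 37°C on histidine-free M9 containing 0.1 mM IPTG and 5 mM 3-AT. Fitness was taken as the log change in variant-to-wild-type read ratio from Illumina sequencing of pre- and post-selection plasmids, rescaled between the non-cognate and cognate sites.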

Variant | one-hybrid fitness for binding NBS DNA
NNIR | ≤ 0.2
LTMG | ≤ 0.2
YGMS | ≤ 0.2
RDGN | ≤ 0.2
AVNT | ≤ 0.2
WVRG | ≤ 0.2
LRPM | ≤ 0.2
KTIT | ≤ 0.2
DVIS | ≤ 0.2
LRVF | ≤ 0.2
QRVF | ≤ 0.2
QSKF | 0.29
QPKF | ≤ 0.2
QTKF | 0.43
QTLF | ≤ 0.2
QTVF | ≤ 0.2
QCKF | 0.387
QRPF | ≤ 0.2
QRKF | 0.405
ASVE | ≤ 0.2
QMSV | ≤ 0.2
QFMT | ≤ 0.2
SSYL | ≤ 0.2
ETES | ≤ 0.2

Variant | one-hybrid fitness for binding NBS DNA
RVIR | 0.242
VVRC | ≤ 0.2
HHPQ | ≤ 0.2
VVGI | ≤ 0.2
EYWD | ≤ 0.2
RMRA | 0.409
RMDA | ≤ 0.2
RTDA | ≤ 0.2
RSRA | 0.317
RCRA | 0.422
RPRA | ≤ 0.2
RTYA | 0.268
RYDA | ≤ 0.2
RMYA | ≤ 0.2
RYYA | ≤ 0.2
RTRA | 0.446
RYRA | 0.367
GMVG | ≤ 0.2
QAEN | ≤ 0.2
LNQS | ≤ 0.2
QLYL | ≤ 0.2
PLQD | ≤ 0.2
RKRA | 0.45
RKYA | 0.344

Variant | one-hybrid fitness for binding NBS DNA
RKDA | ≤ 0.2
LPLA | ≤ 0.2
AQDR | ≤ 0.2
LIAK | ≤ 0.2
RQVC | ≤ 0.2
RQKC | 0.381
RQVH | ≤ 0.2
RQKP | ≤ 0.2
RQKS | 0.581
RQKD | ≤ 0.2
RQYC | ≤ 0.2
RQKN | 0.214
RQKH | 0.376
PEWV | ≤ 0.2
NNCS | ≤ 0.2
ASVF | ≤ 0.2
CPDH | ≤ 0.2
EDYG | ≤ 0.2
PTEW | ≤ 0.2
LKYT | ≤ 0.2
VKLR | ≤ 0.2
WHHR | ≤ 0.2
CGEV | ≤ 0.2
PNVE | ≤ 0.2

Variant | one-hybrid fitness for binding NBS DNA
RKKV | 0.277
WVQL | ≤ 0.2
KCKT | 0.212
KRKT | 0.66
KRVT | 0.547
KPVT | ≤ 0.2
KCVT | ≤ 0.2
KPKT | ≤ 0.2
CLTC | ≤ 0.2
AGTG | ≤ 0.2
LNTG | ≤ 0.2
GMVQ | ≤ 0.2
PNQS | ≤ 0.2
SNTG | ≤ 0.2
AFGR | ≤ 0.2
RKNW | ≤ 0.2
QVHS | 0.296
QVDT | ≤ 0.2
QVHT | 0.373
QVNH | ≤ 0.2
QVYT | 0.268
QVRT | 0.56
QVNT | 0.44
QVPT | ≤ 0.2

Variant | one-hybrid fitness for binding NBS DNA
QVHP | ≤ 0.2
VWQD | ≤ 0.2
RNQS | 0.281
FLHG | ≤ 0.2
RSTN | ≤ 0.2
RTTF | ≤ 0.2
RTTR | 0.571
RITD | ≤ 0.2
RATR | 0.43
RITR | 0.437
RATP | ≤ 0.2
RSTR | 0.447
RSTP | ≤ 0.2
RTTQ | ≤ 0.2
RITP | ≤ 0.2
RATN | ≤ 0.2
PCDK | ≤ 0.2
FRRH | ≤ 0.2
RLSY | ≤ 0.2
INTS | ≤ 0.2
LHDW | ≤ 0.2
TECL | ≤ 0.2
SMQN | ≤ 0.2
TDVE | ≤ 0.2

Variant | one-hybrid fitness for binding NBS DNA
RRTR | 0.75
RHTR | 0.459
RLTQ | ≤ 0.2
RKTR | 0.602
RHTK | ≤ 0.2
RKTK | ≤ 0.2
RKTN | ≤ 0.2
RHTG | ≤ 0.2
RRTC | 0.314
RLTY | ≤ 0.2
RRTF | ≤ 0.2
RLTR | 0.443
RNPQ | ≤ 0.2
MEAC | ≤ 0.2
CITN | ≤ 0.2
YDAI | ≤ 0.2
TGAY | ≤ 0.2
NFLN | ≤ 0.2
CWAR | ≤ 0.2
PSCM | ≤ 0.2
QDAF | ≤ 0.2
APPH | ≤ 0.2
CTYS | ≤ 0.2
ATYE | ≤ 0.2

Variant | one-hybrid fitness for binding NBS DNA
RFTR | 0.298
RMTH | ≤ 0.2
RMTR | 0.446
RPTR | ≤ 0.2
RMTP | ≤ 0.2
RCTR | 0.534
FPHC | ≤ 0.2
CSFN | ≤ 0.2
QSVR | 0.379
QPVH | ≤ 0.2
QPVN | ≤ 0.2
QGVR | ≤ 0.2
QPVR | 0.377
QDVR | ≤ 0.2
QSVD | ≤ 0.2
QCVR | 0.48
QSVN | ≤ 0.2
RICA | ≤ 0.2
IIHR | ≤ 0.2
TNLI | ≤ 0.2
SPSF | ≤ 0.2
FYQC | ≤ 0.2
GTTP | ≤ 0.2
QCER | 0.438

Variant | one-hybrid fitness for binding NBS DNA
QRER | 0.637
QSER | 0.285
QHER | 0.288
QTEN | ≤ 0.2
QTEP | ≤ 0.2
QIER | 0.219
QTER | 0.458
QPER | ≤ 0.2
SKCT | ≤ 0.2
HAHK | ≤ 0.2
QAQC | ≤ 0.2
VFIG | ≤ 0.2
QSSC | ≤ 0.2
QCSM | ≤ 0.2
QPSN | ≤ 0.2
QCSC | ≤ 0.2
QCSH | 0.272
QSSH | ≤ 0.2
QRSN | 0.366
QPSM | ≤ 0.2
QRSM | 0.374
QRSC | 0.366
QRSH | 0.522
QCSN | ≤ 0.2

Variant | one-hybrid fitness for binding NBS DNA
YCVT | ≤ 0.2
ANMM | ≤ 0.2
GNYC | ≤ 0.2
KFHF | ≤ 0.2
LSDV | ≤ 0.2
QMHF | ≤ 0.2
GKLV | ≤ 0.2
PMVT | ≤ 0.2
VREL | ≤ 0.2
QRSQ | 0.434
QRSS | 0.659
QRSD | 0.208
QPSQ | ≤ 0.2
QCSQ | 0.271
QRSP | ≤ 0.2
MSPC | ≤ 0.2
KWCV | ≤ 0.2
LAAG | ≤ 0.2
HYQF | ≤ 0.2
QPFR | ≤ 0.2
QSFR | 0.37
QSFH | ≤ 0.2
QSFN | ≤ 0.2
QDFR | ≤ 0.2

Variant | one-hybrid fitness for binding NBS DNA
QCFR | 0.517
FCHW | ≤ 0.2
TICV | ≤ 0.2
LGEA | ≤ 0.2
FLQL | ≤ 0.2
LSCN | ≤ 0.2
HMKT | ≤ 0.2
TSIM | ≤ 0.2
LVHF | ≤ 0.2
QMYC | ≤ 0.2
QKRC | 0.425
QTRC | 0.548
QKYC | ≤ 0.2
QCRC | 0.512
QTDC | ≤ 0.2
QMRC | 0.406
QMDC | ≤ 0.2
QTYC | ≤ 0.2
QCYC | 0.204
QKDC | ≤ 0.2
QPRC | ≤ 0.2
PNKD | ≤ 0.2
RLIW | ≤ 0.2
CRYF | ≤ 0.2

Variant | one-hybrid fitness for binding NBS DNA
IAWR | ≤ 0.2
GMPT | ≤ 0.2
VMEC | ≤ 0.2
LQWD | ≤ 0.2
PYKF | ≤ 0.2
ENTG | ≤ 0.2
QRYC | 0.296
QSRC | 0.374
QRRC | 0.489
QSYC | ≤ 0.2
QREC | 0.22
QSDC | ≤ 0.2
IMYD | ≤ 0.2
YWMG | ≤ 0.2
QPFT | ≤ 0.2
QCFT | 0.424
NRAT | ≤ 0.2
QSFT | 0.315
DRAT | ≤ 0.2
QRAT | 0.797
QRFT | 0.723
RWNW | ≤ 0.2
MQNW | ≤ 0.2
DCWS | ≤ 0.2

Variant | one-hybrid fitness for binding NBS DNA
TDLC | ≤ 0.2
NLFC | ≤ 0.2
PGYI | ≤ 0.2
MRFG | ≤ 0.2
SRKF | ≤ 0.2
PKCF | ≤ 0.2
VYYR | ≤ 0.2
QCKG | 0.377
QTVG | ≤ 0.2
QTKG | 0.503
QIKG | ≤ 0.2
QPKG | ≤ 0.2
QTIG | ≤ 0.2
QRVG | 0.232
QRKG | 0.485
QSKG | 0.302
KESF | ≤ 0.2
IFWR | ≤ 0.2
KAHR | ≤ 0.2
AQIS | ≤ 0.2
RGNV | ≤ 0.2
HSPH | ≤ 0.2
WDHG | ≤ 0.2
KMKY | ≤ 0.2

Variant | one-hybrid fitness for binding NBS DNA
QYSQ | ≤ 0.2
QYCQ | ≤ 0.2
QYVQ | 0.313
QYNQ | ≤ 0.2
QYKQ | 0.394
QYRQ | 0.435
RSEI | ≤ 0.2
SPTR | ≤ 0.2
RTYY | ≤ 0.2
RTVH | ≤ 0.2
RTKD | ≤ 0.2
RTKH | 0.651
RTKY | 0.418
RTVN | ≤ 0.2
RTVY | ≤ 0.2
RTVS | 0.39
RTDY | ≤ 0.2
RTVP | ≤ 0.2
RPKY | ≤ 0.2
RTRY | 0.38
